# Experimental data reported in the supplement of paper PMC3545927.
# This is one part of the list. The hit rate among all sequences tested is not known here.
# Biological target: furin, P09958
# Assay: furin cleavage Z-score vs untreated control; higher = more cleavage, active = 3.5 or more, inactive = 1 or less, 8 variable residues between constant flanks
# Summary of the method: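 Reactions of 0.01 ml ran for 7.5, 15 or 30 min in 50 mM HEPES pH 7.5 with CaCl2 and NaCl, at 1:10 enzyme:substrate. In them, purified furin acted on bead-held 8-mer peptides fused to a cDNA oligonucleotide. The cleavage Z-score was obtained by lowess-adjusting log sequencing counts of released DNA against furin-free reactions and scaling by median absolute deviation.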
# Chain of furin, P09958 (P09958 whole entry): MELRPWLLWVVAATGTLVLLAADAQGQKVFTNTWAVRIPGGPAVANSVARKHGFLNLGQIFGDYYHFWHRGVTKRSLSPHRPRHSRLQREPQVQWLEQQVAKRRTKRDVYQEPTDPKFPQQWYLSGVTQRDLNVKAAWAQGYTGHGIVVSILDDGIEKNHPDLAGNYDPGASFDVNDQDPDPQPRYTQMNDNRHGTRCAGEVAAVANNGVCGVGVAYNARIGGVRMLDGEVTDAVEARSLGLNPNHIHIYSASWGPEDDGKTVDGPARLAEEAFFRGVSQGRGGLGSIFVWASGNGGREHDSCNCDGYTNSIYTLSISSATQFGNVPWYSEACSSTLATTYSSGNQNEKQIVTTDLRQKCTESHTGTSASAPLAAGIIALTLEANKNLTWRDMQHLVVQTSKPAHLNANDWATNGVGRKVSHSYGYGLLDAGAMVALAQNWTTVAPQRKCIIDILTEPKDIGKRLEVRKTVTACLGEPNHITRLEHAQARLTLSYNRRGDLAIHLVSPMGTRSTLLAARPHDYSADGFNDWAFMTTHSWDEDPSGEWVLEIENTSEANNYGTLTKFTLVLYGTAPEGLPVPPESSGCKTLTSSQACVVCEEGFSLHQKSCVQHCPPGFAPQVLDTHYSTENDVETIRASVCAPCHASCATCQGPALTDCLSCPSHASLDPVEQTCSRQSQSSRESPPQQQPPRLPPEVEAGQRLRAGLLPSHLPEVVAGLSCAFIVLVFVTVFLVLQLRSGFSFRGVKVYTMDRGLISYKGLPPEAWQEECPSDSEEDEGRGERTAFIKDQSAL
Sequence,furin cleavage Z-score (7.5 min),furin cleavage Z-score (15 min),furin cleavage Z-score (30 min)
CAQYFLTRVEAGNASASA [HC584],-0.544 (inactive),-0.576 (inactive),0.581 (inactive)
CADHLEFWEGAGNASASA [HC937],0.211 (inactive),-1.35 (inactive),0.811 (inactive)
CATVPCHRPSAGNASASA [HC2318],-1.23 (inactive),0.611 (inactive),0.585 (inactive)
CASFGSSSTSAGNASASA [HC1336],-0.845 (inactive),-1.34 (inactive),0.561 (inactive)
CAPCGIVPAKAGNASASA [HC407],0.926 (inactive),0.441 (inactive),0.898 (inactive)
CAITPCSGSWAGNASASA [HC1824],-0.759 (inactive),-0.739 (inactive),-0.66 (inactive)
CARPKRRKPRAGNASASA [FS-3017],6.7 (active),9.47 (active),8.98 (active)
CAEVITSTWVAGNASASA [HC2184],-0.201 (inactive),-0.151 (inactive),0.767 (inactive)
CAMEECKQHLAGNASASA [HC31],0.641 (inactive),0.811 (inactive),0.523 (inactive)
CADVPRRKRKAGNASASA [FS-1316],7.09 (active),7.66 (active),8.13 (active)
CADIHRNKRKAGNASASA [FS-408],0.37 (inactive),0.486 (inactive),2.04
CARSACQRQKAGNASASA [HC1392],0.38 (inactive),-0.49 (inactive),1.17
CADVPCHRPSAGNASASA [HC2311],0.698 (inactive),1.24,0.271 (inactive)
CACVWRRKRKAGNASASA [FS-324],4.9 (active),7.08 (active),5.25 (active)
CARSARRKRKAGNASASA [FS-1610],9.41 (active),11.4 (active),7.56 (active)
CAPREVPCHRAGNASASA [HC2439],-1.48 (inactive),1.55,-0.302 (inactive)
CAWDVVCCSMAGNASASA [HC2108],0.349 (inactive),-0.375 (inactive),0.29 (inactive)
CARGPRRRRSAGNASASA [FS-856],11.2 (active),10 (active),7.78 (active)
CARGPRRASAAGNASASA [FS-1711],-0.617 (inactive),-0.431 (inactive),-0.848 (inactive)
CADSGGARRSAGNASASA [FS-226],-0.625 (inactive),-0.697 (inactive),-0.757 (inactive)
CARGPRARRSAGNASASA [FS-855],7.87 (active),7.54 (active),4.95 (active)
CARAKRFASLAGNASASA [FS-2635],4.64 (active),6.47 (active),8.89 (active)
CARAKRVSWDAGNASASA [FS-1681],-0.617 (inactive),0.099 (inactive),0.302 (inactive)
CARAKRNAVLAGNASASA [FS-2545],6.45 (active),7.8 (active),6.91 (active)
CASTPCSASLAGNASASA [HC2557],0.819 (inactive),0.0223 (inactive),0.939 (inactive)

Sequence,furin cleavage Z-score (7.5 min),furin cleavage Z-score (15 min),furin cleavage Z-score (30 min)
CASTPCSAVLAGNASASA [HC2550],-1.46 (inactive),-0.0198 (inactive),-0.52 (inactive)
CARAKRFVSIAGNASASA [FS-1993],4.74 (active),4.17 (active),5.92 (active)
CARAKRFLRKAGNASASA [FS-1992],4.11 (active),4.74 (active),7.62 (active)
CATTVRLRAYAGNASASA [HC928],0.53 (inactive),0.398 (inactive),-0.429 (inactive)
CAVQAWKSKKAGNASASA [HC1473],0.322 (inactive),1.5,-0.486 (inactive)
CARDVRLVDAAGNASASA [FS-2655],-0.899 (inactive),-0.757 (inactive),0.398 (inactive)
CARMRRYADAAGNASASA [FS-2355],5.77 (active),7.7 (active),6.66 (active)
CARMMRPVSDAGNASASA [FS-1753],-0.43 (inactive),0.272 (inactive),-0.677 (inactive)
CARSGRSANAAGNASASA [FS-2522],1.32,0.616 (inactive),1.79
CARIRRMWNDAGNASASA [FS-2955],3.22,2.6,4.32 (active)
CAREDRDVNDAGNASASA [FS-2393],-1.02 (inactive),-2.7 (inactive),0.632 (inactive)
CARIRRMADAAGNASASA [FS-2339],8.4 (active),10.5 (active),8.11 (active)
CATDCFRKHPAGNASASA [HC452],0.56 (inactive),-0.196 (inactive),1.34
CAYLKGKWVPAGNASASA [HC549],0.545 (inactive),-0.258 (inactive),-0.41 (inactive)
CAMEECSQHPAGNASASA [HC1779],-0.177 (inactive),-0.782 (inactive),2.64
CARKKRTLRGAGNASASA [FS-2037],5.12 (active),8.31 (active),6.62 (active)
CARCKRGTGVAGNASASA [FS-2898],6.24 (active),6.78 (active),5.78 (active)
CAEVVTSTGVAGNASASA [HC2236],0.288 (inactive),-1.6 (inactive),-0.142 (inactive)
CARCKRTVLDAGNASASA [FS-2482],0.324 (inactive),1.14,3.14
CARKKRSTGVAGNASASA [FS-2694],8.73 (active),11.5 (active),10.3 (active)
CARCVRDCDPAGNASASA [FS-3243],0.0718 (inactive),1.92,2.77
CARCKRDCLEAGNASASA [FS-1996],9.7 (active),9.34 (active),8.23 (active)
CARCRRGFGVAGNASASA [FS-1849],0.0621 (inactive),1.42,1.48
CARCKRGMKKAGNASASA [FS-1818],0.324 (inactive),0.604 (inactive),3.09
